Here are results for 13 compounds from PubChem BioAssay (NCATS).

Molecules are shown by their SMILES. Where “and” joins values, the source holds several entries; their conditions need not be identical. Equal values may be shown once. Results filed as inconclusive are left out. A number with no mark means an inactive call. Calls of active or inactive are those of the source. Calls come from the whole dose curve; as a rule, active = well fitted curve in the direction sought with a large enough effect; inconclusive = small, poorly fitted or top-dose-only effect, or another doubt; inactive = no such curve, though single readings can be large; an effect the other way counts as inactive or inconclusive. Numbered stars: 1 amine (or outer) side, 2 acyl side, 3 side chain; on linkers, the order of the positions; unused ones are H or OH. Bridge positions count the residues as written; N and C are the ends. Square brackets hold non-standard residues; d marks the D form. Peptide text beside a SMILES is read from it. I, II: the chains in the order shown. Actinocin(9to1) = Cc1c2oc3c(C)ccc(C(=O)[*:1])c3nc-2c(C(=O)[*:2])c(N)c1=O; NMeV = CN[CH](C(=O)O)C(C)C; Sar = CNCC(=O)O

Assay [1] is described as follows: Viability qHTS for spleen associated tyrosine kinase inhibitor (SYKi) naive MV4-11 cells (AID 1963823). Note: nearly all actives have a fitted effect of over 40% in size. The gist of the method:
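Luminescence from CellTiter-Glo, developed 10 min at room temperature, gave viability of MV4-11 cells never exposed to SYK inhibitor. Cells (500/well) had been incubated with compounds for 72 hr under standard culture conditions.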

Assay [2] is described as follows: Viability qHTS for spleen associated tyrosine kinase inhibitor (SYKi) drug resistant MV4-11 cells (AID 1963824). Note: nearly all actives have a fitted effect of over 35% in size. The procedure, abridged:
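CellTiter-Glo luminescence, read 10 min after reagent addition, reports viability after a 72 hr compound exposure. Cells are an MV4-11 line made resistant to SYK inhibition, seeded at 500 per well onto compound-containing plates.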

Assay [3] in a line: Quantitative highthroughput screen to assess conditional lethalithy of NOMO1 cells grown in RPMI1640 with untreated serum (RPMI+s) (AID 1963876).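 For Viability: 100% = DMSO wells and 0% = empty wells without cells.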 Note: nearly all actives have a fitted effect of over 35% in size. The procedure, abridged: (§1)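 Each medium arm—HPLM with 10% dialyzed FBS, or RPMI1640 with 5 mM glucose and 10% untreated or dialyzed FBS—was screened against an 11-point, 3-fold compound titration for 48 h at 37 °C, with CellTiter-Glo luminescence as endpoint.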

Assay [4] can be described thus: Quantitative highthroughput screen to assess conditional lethalithy of NOMO1 cells grown in RPMI1640 with dialyzed fetal bovine serum (RPMI+ds) (AID 1963877).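 For Viability: series mostly up to about 46 µM; 100% = DMSO control wells and 0% = empty wells.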 Note: nearly all actives have a fitted effect of over 30% in size. The gist of the method:
as §1

The nature of assay [5]: Quantitative highthroughput screen to assess conditional lethalithy of NOMO1 cells grown in Human Plasma-Like Medium with dialyzed fetal bovine serum (HPLM+ds) (AID 1963878).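 For Viability: 100% = DMSO wells and 0% = empty wells on each plate.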 Note: nearly all actives have a fitted effect of over 35% in size. The procedure, abridged: as §1
Assay [6] can be described thus: Quantitative highthroughput screen to assess conditional lethalithy of P12 Ichikawa cells grown in Human Plasma-Like Medium with dialyzed fetal bovine serum (HPLM+ds) (AID 1963879). For Viability: series mostly up to about 46 µM. Note: nearly all actives have a fitted effect of over 35% in size. The following applies: Potency: viability. The gist of the method: as §1
The nature of assay [7]: Quantitative highthroughput screen to assess conditional lethalithy of P12 Ichikawa cells grown in RPMI1640 with dialyzed fetal bovine serum (RPMI+ds) (AID 1963880).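 For Viability: 100% = DMSO wells and 0% = empty wells on each plate.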 Note: nearly all actives have a fitted effect of over 35% in size. The settings on record: Potency: P12-Ichikawa viability. The procedure, abridged:
as §1

Assay [8] is described as follows: Quantitative highthroughput screen to assess conditional lethalithy of P12 Ichikawa cells grown in RPMI1640 with untreated serum (RPMI+s) (AID 1963881).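 For Viability: series mostly up to about 46 µM; 100% = DMSO wells and 0% = empty wells without cells.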 Note: nearly all actives have a fitted effect of over 35% in size. The settings on record: Potency: viability. The gist of the method:
as §1

Assay [9] can be described thus: Quantitative highthroughput screen to assess conditional lethalithy of SEM cells grown in Human Plasma-Like Medium with dialyzed fetal bovine serum (HPLM+ds) (AID 1963882). For Viability: series mostly up to about 46 µM. Note: nearly all actives have a fitted effect of over 35% in size. The gist of the method: as §1
A short description of assay [10]: Quantitative highthroughput screen to assess conditional lethalithy of SEM cells grown in RPMI1640 with unreated serum (RPMI+s) (AID 1963883).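 For Viability: 100% = DMSO wells and 0% = empty wells without cells.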 Note: nearly all actives have a fitted effect of over 35% in size. The gist of the method: as §1
A short description of assay [11]: Quantitative highthroughput screen to assess conditional lethalithy of SEM cells grown in RPMI1640 with dialyzed fetal bovine serum (RPMI+ds) (AID 1963884).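 For Viability: series mostly up to about 46 µM; 100% = DMSO control wells and 0% = empty wells without cells.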 Note: nearly all actives have a fitted effect of over 35% in size. The procedure, abridged: as §1
A short description of assay [12]: Cellular viability qHTS for adrenocortical cancer (ACC) cell line SW-13 (AID 1963989).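 For activity (max response): cells grown in serum-free medium with ITS supplement; % is set by controls: 0 for no effect and ±100 for the full control effect.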 Note: nearly all actives have a fitted effect of over 65% in size. The settings on record: SW-13 ACC cells viability, CellTiter-Glo, 48 h; activity (max response): hits give low values. The gist of the method:
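Here, serum-free SW-13 cultures were dosed up to 46 uM. Following 48 h, ATP-dependent luminescence (CellTiter-Glo) reported viable cells, and logistic modeling produced IC50 values.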

A short description of assay [13]: Cellular viability qHTS for adrenocortical cancer (ACC) cell line NCI-H295R (AID 1963990).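 For activity change, negative = viability loss: 0% = DMSO only wells and -100% = full killing with cytotoxic reference compound.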 Note: nearly all actives have a fitted effect of over 60% in size. The procedure, abridged: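 Viability of NCI-H295R after 48 h of treatment (final up to 46 uM) measured through cellular ATP luminescence.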
Potency is the fitted concentration of half-maximal effect.

Take `COC(=O)C1=C(C)NC(C)=C(C(=O)OCCCN2CCC(c3ccccc3)(c3ccccc3)CC2)C1c1cccc([N+](=O)[O-])c1` (centres undefined): the Potency in [1] is 4.68 µM (active) and 8.41 µM (active); in [2], 4.68 µM (active) and 7.5 µM (active); in assay [12], 5.62 µM (active) and 13 µM (active); in assay [13], 7.08 µM (active) and 8.2 µM (active). Also, the Potency entry in [3], in [4], in [5], in assay [6], in assay [7] and in assay [8] was “inactive” in each case. In addition, the Potency entry in assay [9], in assay [10] and in assay [11] was “inactive” throughout.

Turning to `O=S(=O)(O)CCSSCCS(=O)(=O)O`, the Potency result in assay [1], in assay [2], in assay [3], in assay [4], in assay [5] and in [6] was “inactive” in each case. The Potency result in [7], in [8], in assay [9], in assay [10], in assay [11] and in [13] was “inactive” each time. In addition, the activity (max response) in [12] is 0.678%.

In the case of `CCOC(=O)C(C)Oc1cccc2c(=O)n(CC(=O)Nc3ccc4c(c3)OCCO4)ccc12` (centres undefined), the Potency in [1] is 1480 nM (active); in assay [2], 934 nM (active). The Potency result in assay [3], in [4], in [5], in assay [6], in assay [7] and in assay [8] was “inactive” in each case. The Potency result in assay [9], in assay [10], in assay [11] and in [13] was “inactive” throughout. For the same compound, the activity (max response) in [12] is 14.3%.

`CN1C(C(=O)Nc2ccccn2)=C(O)c2sc(Cl)cc2S1(=O)=O`: the Potency entry in assay [1], in assay [3], in assay [4], in [5], in assay [6] and in assay [7] was “inactive” throughout. The Potency result in [8], in assay [9], in [10], in assay [11] and in assay [13] was “inactive” in each case. Besides, the Potency in [2] is 16600 nM (active). In addition, the activity (max response) in assay [12] is -21.7%.

With `CC1Cc2ccccc2N1NC(=O)c1ccc(Cl)c(S(N)(=O)=O)c1` (centres undefined), the Potency result in assay [1], in assay [2], in assay [3], in assay [4], in assay [5] and in [6] was “inactive” in each case. Also, the Potency result in assay [7], in assay [8], in assay [9], in assay [10], in assay [11] and in assay [13] was “inactive” throughout. For the same compound, the activity (max response) in assay [12] is 9.73% and 7.78%.

On to `Cn1cc(C[C@@H](N)C(=O)O)c2ccccc21`, for which the viability (% of control) in assay [1] is 69.9% [at 9.25 µM]. Moreover, the viability, % of control in assay [2] is 75.4% [at 9.25 µM]. The Potency result in [3], in assay [4], in assay [5], in assay [6], in [7] and in [8] was “inactive” throughout. The Potency result in assay [9], in [10] and in [11] was “inactive” throughout. Moreover, in assay [12], the activity (max response) was -6.77%. Further, the activity change, negative = viability loss in assay [13] is -13.9% [at 9.17 µM].

Take `O=c1cc(-c2cccc3c2Sc2ccccc2S3)oc(N2CCOCC2)c1`: the Potency in [1] is 6.51 µM (active) and 16.6 µM (active); in assay [2] it was 5.8 µM (active) and 9.34 µM (active); in [12], 28.2 µM (active); in assay [13], 25.1 µM (active). Further, the Potency result in assay [3], in assay [4], in assay [5], in assay [6], in assay [7] and in assay [8] was “inactive” each time. Further, the Potency result in [9], in [10] and in [11] was “inactive” throughout.

For `CN(C)c1ccc(C(=O)NCCCCCCC(=O)NO)cc1`, the Potency in assay [1] was 833 nM (active); in assay [2] it was 742 nM (active); in [3], 2960 nM (active); in [4], 2350 nM (active); in [5] it was 2640 nM (active); in assay [6], 1480 nM (active). Also, the Potency is 1180 nM (active) in [7]; 1480 nM (active) in assay [8]; 1320 nM (active) in assay [9]; 1320 nM (active) in [10]; 1180 nM (active) in assay [11]; 4.47 µM (active) in assay [12]. In addition, the Potency in [13] was 1.41 µM (active).

Consider `CC(C)C[C@H](NC(=O)[C@H](CCc1ccccc1)NC(=O)CN1CCOCC1)C(=O)N[C@@H](Cc1ccccc1)C(=O)N[C@@H](CC(C)C)C(=O)[C@@]1(C)CO1`, for which the Potency in [1] was 3 nM (active); in [2], 10.6 nM (active) and 4.7 nM (active); in assay [3], 37.2 nM (active); in [4], 37.2 nM (active); in [5], 37.2 nM (active); in [6], 33.2 nM (active). The Potency in assay [7] was 23.5 nM (active); in assay [8] it was 20.9 nM (active); in [9], 13.2 nM (active); in [10], 8.3 nM (active); in assay [11] it was 13.2 nM (active); in assay [12] it was 103 nM (active) and 112 nM (active). For the same compound, the Potency in assay [13] is 65.1 nM (active) and 63.1 nM (active).

For `CCCS(=O)(=O)Nc1ccc(F)c(C(=O)c2c[nH]c3ncc(-c4ccc(Cl)cc4)cc23)c1F`, the Potency in assay [1] is 14800 nM (active); in assay [2], 16600 nM (active). Further, the Potency result in assay [3], in [4], in [5], in assay [6], in assay [7] and in assay [8] was “inactive” each time. The Potency result in [9], in assay [10], in assay [11] and in [13] was “inactive” throughout. Besides, the activity (max response) in assay [12] is -1.45%.

With `Cc1c2oc3c(C)ccc(C(=O)NC4C(=O)NC(C(C)C)C(=O)N5CCCC5C(=O)N(C)CC(=O)N(C)C(C(C)C)C(=O)OC4C)c3nc-2c(C(=O)NC2C(=O)NC(C(C)C)C(=O)N3CCCC3C(=O)N(C)CC(=O)N(C)C(C(C)C)C(=O)OC2C)c(N)c1=O` (centres undefined) (I: TVP[Sar][NMeV] / II: TVP[Sar][NMeV]; ester I:1-I:C, II:1-II:C; linker I:N-II:N via Actinocin(9to1); configuration not given here), the Potency in assay [1] was 1.4 nM (active); in assay [2], 1 nM (active); in assay [12], 0.009 µM (active); in assay [13], 0.802 µM (active). The Potency entry in [3], in [4], in assay [5], in assay [6], in assay [7] and in assay [8] was “inactive” each time. For the same compound, the Potency entry in assay [9], in assay [10] and in assay [11] was “inactive” throughout.

`O=C(c1cncc(Br)c1)N1CCC(N2CCCC2)CC1`: the Potency entry in assay [1], in assay [2], in assay [3], in assay [4], in assay [5] and in [6] was “inactive” each time. For the same compound, the Potency entry in assay [7], in [8], in assay [9], in [10], in [11] and in assay [13] was “inactive” in each case. Moreover, the activity (max response) in assay [12] is 1.51%.

`Nc1ncnc2ccccc12`: the Potency result in [1], in [2], in assay [3], in [4], in assay [5] and in assay [6] was “inactive” each time. The Potency entry in [7], in assay [8], in assay [9], in [10], in assay [11] and in assay [13] was “inactive” in each case. Further, the activity (max response) in [12] was 12%.
